Reference: PubChem BioAssay (NCI)
The panel holds about 83,000 compounds, 20% with a hit somewhere; the sample as a whole holds those more often.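 Single-concentration screen, 48 h exposure, 96-well plates. Endpoint: percent growth. Below 10 = active.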 Active and inactive are the calls of the source.

Assays:
Test in all cases: NCI-60 one-dose screen, 48 h (100 = growth as untreated, 0 = no growth, -100 = all killed)
Settings in all cases: 10 µM unless noted
[1] = test system: RPMI-8226 leukemia
[2] = test system: OVCAR-8 ovarian
[3] = test system: OVCAR-5 ovarian
[4] = test system: OVCAR-4 ovarian
[5] = test system: SK-OV-3 ovarian
[6] = test system: OVCAR-3 ovarian
[7] = test system: HS 578T breast
[8] = test system: NCI/ADR-RES ovarian
[9] = test system: IGROV1 ovarian

Measured: growth

[N-]=[N+]=NCc1cccc(/C(O)=C/C(=O)C(=O)O)c1
inactive: [1] 90.7% | [2] 79.4% | [3] 63.5% | [4] 94.9% | [5] 107% | [6] 126% | [7] 82.6% | [8] 78.6%

COc1ccc(C(=O)/C=C/c2ccc(C)cc2)cc1OC
active: [9] -18.8% | [6] 4.42%
inactive: [1] 18.9% | [3] 90.1% | [4] 72.6% | [5] 97.7% | [7] 107% | [8] 71.2%

COc1ccc(C2=NN(C(N)=S)C(c3ccc4c(c3)OCO4)C2)cc1 (stereo not given)
active: [9] -22% | [6] -21.5% | [7] -13% | [8] 5.5%
inactive: [2] 20.9% | [3] 75.1% | [5] 33.8%

O=Nc1c2cccnc2n2nnc3ccc(Cl)cc3c12
inactive: [3] 94.9% | [5] 92.2% | [7] 70% | [8] 54.8%
active: [1] -63.1% | [2] -26.8% | [4] -27.7% | [6] -29.5%

Cc1sc2nc3c4ccccc4c(NCCCN(C)C)nn3c(=O)c2c1C
inactive: [3] 71% | [4] 65.8% | [5] 65.7% | [9] 23.4% | [6] 59.2% | [7] 71.6%
active: [1] -56.4%

CCN(CC)CCOCC[C@H]1CC[C@H]2[C@@H]3[C@H](C)Cc4cc(OS(N)(=O)=O)ccc4[C@H]3CC[C@]12C
active: [1] -56.4% | [3] -50.1% | [4] 8.49% | [5] -94.8% | [6] -86.5% | [7] -44.6% | [8] -70.2%

COc1cccc(N2CCN(CC(=O)N3CCN(c4nnc(-c5ccc(Cl)cc5)c(-c5ccc(Cl)cc5)n4)CC3)CC2)c1
active: [1] -37.2%
inactive: [3] 85.9% | [4] 57.9% | [5] 95.6% | [6] 68.1% | [7] 58.4% | [8] 65.2%

CC[C@@H](C)/C=C(C)/C=C/C(O)=C1\C(=O)N[C@@H](Cc2ccc(OC(=O)[C@@](OC)(c3ccccc3)C(F)(F)F)cc2)C1=O
inactive: [2] 103% | [3] 120% | [5] 112% | [7] 67.8% | [8] 49.6%

Cc1cc(C)c2c(N)c3cccc(C)c3nc2n1
active: [1] -35% | [3] -22.9% | [4] 2.47% | [5] 2.68% | [9] -38.1% | [6] -35.7% | [8] -28.9%
inactive: [7] 73.2%
